Among the data in PubChem BioAssay (EPA / NIEHS) are outcome and AC50 values, retold here.

Inconclusive results are not listed. Active and inactive are the calls of the source. How the source made its calls: active means hit-call score of the fitted dose curve at least 0.9, where 1 is the maximum; inconclusive means response in the unintended direction; inactive means score below 0.9.

Sequence of Cytochrome P450 2C19 (Homo sapiens) (P33261 whole entry, looked up): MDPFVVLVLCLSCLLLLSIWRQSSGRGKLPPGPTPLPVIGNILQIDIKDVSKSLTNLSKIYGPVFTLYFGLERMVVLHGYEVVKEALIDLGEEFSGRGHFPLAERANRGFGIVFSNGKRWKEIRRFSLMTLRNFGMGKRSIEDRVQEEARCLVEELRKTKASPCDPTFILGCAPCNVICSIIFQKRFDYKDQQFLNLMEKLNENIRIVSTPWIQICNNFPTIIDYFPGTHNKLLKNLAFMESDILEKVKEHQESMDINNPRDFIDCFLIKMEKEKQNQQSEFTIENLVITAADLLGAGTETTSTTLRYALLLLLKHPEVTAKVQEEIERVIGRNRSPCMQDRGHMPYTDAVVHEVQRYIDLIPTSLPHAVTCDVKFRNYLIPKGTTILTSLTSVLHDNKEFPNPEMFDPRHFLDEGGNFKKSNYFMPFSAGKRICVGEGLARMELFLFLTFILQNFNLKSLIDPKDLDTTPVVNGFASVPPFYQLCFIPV

Read-out in one assay: sulfotransferase (SULT2A), SULT2A1 (gene 6822)
The assay is described as follows: CLD_SULT2A_24hr: CellzDirect (CLD) Gene Expression Assay for sulfotransferase (SULT2A) at 24 hours (AID 2283694). The procedure, abridged:
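mRNA is measured by qNPA: probe hybridisation, S1 nuclease digestion, chemiluminescence, in lysates from human primary hepatocytes harvested 24 h after daily dosing. Vehicle was 0.2% DMSO. Phase-contrast microscopy flagged cytotoxicity (yes/no).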
`CCCCOC(=O)C(C)Oc1ccc(Oc2ccc(C(F)(F)F)cn2)cc1` (centres undefined): the call was inactive.

In the case of `COC(=O)c1ccccc1C(=O)O`, the molecule was classed as inactive. As for `CSC(=O)c1cccc2nnsc12`, the outcome was inactive.

With `COC(=O)c1c(Cl)nn(C)c1S(=O)(=O)NC(=O)Nc1nc(OC)cc(OC)n1`, the call was inactive. The same measure, in the same setting: under `Cc1nn(C)c(Oc2ccccc2)c1C=NOCc1ccc(C(=O)OC(C)(C)C)cc1` stands “inactive”; under `CCCOC(=O)c1ccc(C(=O)OCCC)nc1`, “inactive”. With `Oc1ccc(C(c2ccc(O)cc2)C(Cl)(Cl)Cl)cc1`, the molecule was classed as inactive.

Consider `CCOC(=O)NCCOc1ccc(Oc2ccccc2)cc1`, for which the outcome was inactive. Same read-out and setting: under `CCCCCOC(=O)COc1cc(N2C(=O)C3=C(CCCC3)C2=O)c(F)cc1Cl` stands “inactive”; under `CCCN(CCC)c1c([N+](=O)[O-])cc(C(F)(F)F)c(N)c1[N+](=O)[O-]`, “inactive”; under `CC(C)(c1ccc(O)cc1)c1ccc(O)cc1`, “inactive”. On the same count and under the same terms, under `CN(C)C(=O)Nc1ccc(Cl)c(Cl)c1` stands “inactive”; under `N#CSCSc1nc2ccccc2s1`, “inactive”; under `O=C(O)C1(C(=O)Nc2ccc(Cl)cc2Cl)CC1`, “inactive”. For `CC(C)(C)[C@@H](O)[C@@H](Cc1ccc(Cl)cc1)n1cncn1`, the outcome was inactive. Turning to `CCCCOCCOCCOCc1cc2c(cc1CCC)OCO2`, the result was inactive.

Read-out in another assay: Cytochrome P450 2C19 (Homo sapiens) (UniProt P33261)
The assay can be described thus: CLD_CYP2C19_48hr: CellzDirect (CLD) Gene Expression Assay for xenobiotic metabolism (CYP2C19) at 48 hours (AID 2283700).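 Further: fitted upward so actives raise CYP2C19 mRNA above the 0.2% DMSO vehicle.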 The procedure, abridged: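 CYP2C19 mRNA induction read by chemiluminescent quantitative nuclease protection assay after 48 h, with fresh compound added daily for two days to cultured human liver hepatocytes. Activity fitted upward against 0.2% DMSO vehicle.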
As to `CCCCOC(=O)C(C)Oc1ccc(Oc2ccc(C(F)(F)F)cn2)cc1` (centres undefined), the molecule was called inactive.

For the molecule `CCN(CC)C(=O)c1cccc(C)c1`, the result was inactive.

For the molecule `CCCOC(=O)c1ccc(C(=O)OCCC)nc1`, the outcome was inactive. For the molecule `Oc1ccc(C(c2ccc(O)cc2)C(Cl)(Cl)Cl)cc1`, the result was inactive. Still for that read-out and setting: under `COC(=O)c1ccc(CNS(C)(=O)=O)cc1S(=O)(=O)NC(=O)Nc1nc(OC)cc(OC)n1` stands “inactive”; under `COc1nc(C)nc(NC(=O)NS(=O)(=O)c2ccccc2OCCCl)n1`, “inactive”.

Read-out in another assay: xenobiotic metabolism (CYP1A2), CYP1A2 (gene 1544)
The assay can be described thus: CLD_CYP1A2_48hr: CellzDirect (CLD) Gene Expression Assay for xenobiotic metabolism (CYP1A2) at 48 hours (AID 2283703). In short, it runs like this:
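Cytotoxicity was flagged yes/no from morphology, while CYP1A2 transcript induction was detected by qNPA chemiluminescence after a 48-hour exposure. Human primary hepatocyte cultures from separate donors received fresh dosing solutions daily over two days, with 0.2% DMSO as vehicle and baseline.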
With `c1ccc2[nH]c(-c3cscn3)nc2c1`, the concentration at half-maximal activity (AC50) was 1360 nM (active).

As for `COC(=O)c1ccccc1C(=O)O`, the molecule was classed as inactive.

`CSC(=O)c1cccc2nnsc12`: the concentration at half-maximal activity (AC50) is 9550 nM (active). For the molecule `COC(=O)c1c(Cl)nn(C)c1S(=O)(=O)NC(=O)Nc1nc(OC)cc(OC)n1`, the AC50 was 1130 nM (active). For `CCOC(=O)COc1cc(-n2ncc(C(F)(F)F)c(C)c2=O)c(F)cc1Cl`, the molecule was called inactive. `CCN(CC)C(=O)c1cccc(C)c1`: the call was inactive. For `CCCOC(=O)c1ccc(C(=O)OCCC)nc1`, the outcome was inactive. Turning to `CCN(Cc1c(F)cccc1Cl)c1c([N+](=O)[O-])cc(C(F)(F)F)cc1[N+](=O)[O-]`, the half-maximal activity concentration (AC50) is 565 nM (active).

`CCOC(=O)NCCOc1ccc(Oc2ccccc2)cc1`: the molecule was classed as inactive. Consider `CCCCCOC(=O)COc1cc(N2C(=O)C3=C(CCCC3)C2=O)c(F)cc1Cl`, for which the call was inactive. As for `COC(=O)c1ccc(CNS(C)(=O)=O)cc1S(=O)(=O)NC(=O)Nc1nc(OC)cc(OC)n1`, the outcome was inactive. On to `CCCN(CCC)c1c([N+](=O)[O-])cc(C(F)(F)F)c(N)c1[N+](=O)[O-]`, for which the concentration at half-maximal activity (AC50) is 2630 nM (active).

On to `CN(C)C(=O)Nc1ccc(Cl)c(Cl)c1`, for which the concentration at half-maximal activity (AC50) is 11900 nM (active). Regarding `N#CSCSc1nc2ccccc2s1`, the AC50 was 2820 nM (active).

Consider `O=C(O)C1(C(=O)Nc2ccc(Cl)cc2Cl)CC1`, for which the molecule was classed as inactive.

Consider `CC(C)(C)[C@@H](O)[C@@H](Cc1ccc(Cl)cc1)n1cncn1`, for which the AC50 was 3970 nM (active). Regarding `CCCCOCCOCCOCc1cc2c(cc1CCC)OCO2`, the AC50 was 5820 nM (active).

What is called AC50 is the concentration at which the activity in the assay is half-maximal.
